Measurements as given in the supplement of paper PMC6555819.

Key:
Test in all cases: PBM binding z-score (relative to random genomic background probes); higher = stronger binding; sequences stand for … in GC…GCGATTGACAGCGTAGAATGAAGG
[1] = test system: FXR:RXRa (NR concentration 270 nM, RXRa partner concentration 90 nM)
How it was run: (§1)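 Binding z-scores were set against random background probes. The data came from custom Agilent 4×180K protein-binding microarrays carrying double-stranded probes with 34-nt variable regions, incubated 1 h with ligand-free nuclear receptor dimers. Partner-specific antibodies detected binding, and scanned fluorescence was regression-normalized.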

[2] = test system: LXRa:RXRa (NR concentration 270 nM, RXRa partner concentration 90 nM)
How it was run: as §1

[3] = test system: LXRa homodimer (NR concentration 270 nM)
How it was run: as §1

[4] = test system: LXRb:RXRa (NR concentration 270 nM, RXRa partner concentration 90 nM)
How it was run: as §1

[5] = test system: LXRb homodimer (NR concentration 270 nM)
How it was run: as §1

[6] = test system: PPARa:RXRa (NR concentration 270 nM, RXRa partner concentration 90 nM)
How it was run: as §1

[7] = test system: PPARg:RXRa (NR concentration 180 nM, RXRa partner concentration 90 nM)
How it was run: as §1

[8] = test system: PPARg:RXRa 270nM:90nM, anti-RXR (NR concentration 270 nM, RXRa partner concentration 90 nM)
How it was run: as §1

[9] = test system: PPARg:RXRa 30nM:10nM, anti-RXR (NR concentration 30 nM, RXRa partner concentration 10 nM)
How it was run: as §1

[10] = test system: PPARg:RXRa 90nM:30nM, anti-RXR (NR concentration 90 nM, RXRa partner concentration 30 nM)
How it was run: as §1

[11] = test system: PPARg:RXRa DBDmut IVT, anti-RXR (DBD mutation: RXRa K156A/R161A, NR concentration 270 nM, RXRa partner concentration 90 nM)
How it was run: as §1

[12] = test system: PPARg:RXRa IVT, anti-PPARg (NR concentration 270 nM, RXRa partner concentration 90 nM)
How it was run: as §1

[13] = test system: PPARg DBDmut:RXRa IVT, anti-PPARg (DBD mutation: PPARg1 K132A/R137A, NR concentration 270 nM, RXRa partner concentration 90 nM)
How it was run: as §1

[14] = test system: PPARg DBDmut IVT, anti-PPARg (DBD mutation: PPARg1 K132A/R137A, NR concentration 270 nM)
How it was run: as §1

[15] = test system: PPARg homodimer (NR concentration 180 nM)
How it was run: as §1

[16] = test system: PXR:RXRa (NR concentration 270 nM, RXRa partner concentration 90 nM)
How it was run: as §1

[17] = test system: PXR homodimer (NR concentration 270 nM)
How it was run: as §1

[18] = test system: RARa:RXR (NR concentration 270 nM, RXRa partner concentration 90 nM)
How it was run: as §1

[19] = test system: RARa homodimer (NR concentration 270 nM)
How it was run: as §1

[20] = test system: RARb:RXRa (NR concentration 270 nM, RXRa partner concentration 90 nM)
How it was run: as §1

Sequence | PBM binding z-score [1] | PBM binding z-score [2] | PBM binding z-score [3] | PBM binding z-score [4] | PBM binding z-score [5] | PBM binding z-score [6] | PBM binding z-score [7] | PBM binding z-score [8] | PBM binding z-score [9] | PBM binding z-score [10] | PBM binding z-score [11] | PBM binding z-score [12] | PBM binding z-score [13] | PBM binding z-score [14] | PBM binding z-score [15] | PBM binding z-score [16] | PBM binding z-score [17] | PBM binding z-score [18] | PBM binding z-score [19] | PBM binding z-score [20]
CGAACCAGGTCAAGGACAGTGAATCTCCGCACGC | 4.75 | 2.98 | 0.32 | 2.36 | -0.00984 | 4.52 | 4.96 | 4.26 | 1.28 | 3.31 | 4.75 | 5.44 | 0.626 | 1.5 | 2.06 | 2.01 | 0.853 | 3 | 0.303 | 4.04
CAAACTACGTCACAGAGGTCAAAGTCCGTGCGTA | 4.81 | 5.44 | 5.72 | 5.02 | 1.87 | 5.12 | 3.52 | 4.59 | 1.9 | 3.91 | 0.625 | 2.48 | 1.33 | 0.372 | 2.66 | 5.74 | 2.1 | 5.74 | 1.25 | 3.98
ATACCAAGGTGATCGTGAGGTCGTAGATACTAAC | 1.57 | 1.07 | 0.236 | 0.929 | -0.173 | 1.73 | 0.732 | 0.484 | -0.23 | -0.092 | 0.0521 | 1.54 | 0.536 | 0.745 | 0.811 | 2.2 | 0.811 | 2.21 | 0.262 | 1.33
CGTCCAAGGGCAAAGGTCAGTGAAGAGATGACGG | 4.46 | 4.17 | 0.705 | 3.56 | -0.199 | 5.39 | 8.11 | 7.1 | 5.37 | 7.34 | 1.01 | 4.07 | -0.495 | -0.877 | 1.99 | 4.76 | 0.541 | 6.49 | 0.911 | 4.78
GGAACGAGGGCATTTGAGTTGATAGCATGGCGAT | 1.31 | 1.6 | -0.156 | 0.482 | -0.207 | 1.65 | 0.939 | 0.641 | -0.0141 | 0.257 | 2.97 | 2.01 | -0.643 | -0.444 | 0.183 | 4 | 2.08 | 0.869 | -0.446 | 1.96
ACAAACAGGTGATGAAGGTAACTCAGGCTATCAT | 0.258 | 0.355 | 0.00497 | 0.22 | 0.327 | 0.415 | 0.866 | 0.462 | 0.363 | 0.0404 | 1.05 | 1.01 | 0.711 | 0.584 | 0.773 | 0.14 | 0.394 | 0.713 | 0.803 | 0.582
TGAATGAGGTTATAAGATGAGGGAACGTTGCAAA | 1.51 | 1.28 | -0.0389 | 1.09 | 0.338 | 2.36 | 1.1 | 1.61 | 1.03 | 1.43 | 1.09 | 1.5 | 0.967 | 0.169 | 0.684 | 0.72 | -0.291 | 1.49 | 0.262 | 1.19
